Bioassay records from PubChem.
Rows were chosen to be rich in hits. Some 9.4% of all compounds tested hit in one or more screens of this group.
FLuc modulator: firefly luciferase modulation, counter-screen for miR-21 project | Potency, µM (titrated, usually from 57.5 µM), most hits filed as inhibitors | AID 588342 | 6.9% of 360,000 active | purified FLuc, Km substrates, luminescence inhibition | P08659; also: nearly all actives have a fitted effect of over 55% in size
Target sequence (P08659 whole entry, looked up): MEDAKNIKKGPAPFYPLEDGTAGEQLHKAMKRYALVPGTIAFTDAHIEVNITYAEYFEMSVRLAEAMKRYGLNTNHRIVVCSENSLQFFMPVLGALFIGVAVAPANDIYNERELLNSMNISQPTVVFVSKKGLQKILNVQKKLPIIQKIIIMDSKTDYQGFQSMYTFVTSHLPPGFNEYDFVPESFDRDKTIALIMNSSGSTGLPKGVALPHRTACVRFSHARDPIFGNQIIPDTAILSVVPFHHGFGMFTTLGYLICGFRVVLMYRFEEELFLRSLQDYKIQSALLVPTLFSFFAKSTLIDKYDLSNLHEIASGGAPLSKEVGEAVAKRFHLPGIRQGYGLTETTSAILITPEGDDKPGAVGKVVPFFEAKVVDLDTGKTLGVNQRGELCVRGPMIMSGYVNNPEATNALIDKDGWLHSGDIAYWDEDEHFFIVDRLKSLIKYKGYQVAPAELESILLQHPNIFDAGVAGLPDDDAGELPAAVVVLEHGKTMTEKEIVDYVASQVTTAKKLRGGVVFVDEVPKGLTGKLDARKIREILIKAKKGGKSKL
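Biochemical qHTS of compounds, final roughly 60 µM downward over six points, against 10 nM purified firefly luciferase using Km concentrations of substrates (10 uM D-luciferin, 10 uM ATP) in Tris acetate pH 7.5 buffer; luminescence output.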
SMN2 splice up: SMN2 splice variant enhancement; 2.8% of 210,000 active; HEK293 SMN2-luciferase splicing reporter, luminescence, 30-36 h; Potency, µM (titrated, usually from 46.1 µM), usual class: activators; also: nearly all actives have a fitted effect of over 55% in size
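qHTS luciferase splicing reporter: luminescence rises when SMN2 exon 7 is included in transfected HEK293 cells. Compound exposure lasted 30-36 h at 37C, with 4.5 mM final sodium butyrate as control, followed by a ONE-Glo read.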
ELG1 repair inh: inhibitors of ELG1-dependent DNA repair in HEK293T cells; HEK293T ELG1-luciferase reporter, luminescence, 16 h; DNA damage induced by 5-fluorouridine; Potency, µM (series often up to 46.1 µM), hits mostly inhibitors; 2.3% of 330,000 active; AID 504467; also: nearly all actives have a fitted effect of over 55% in size
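Quantitative HTS, concentration-response format. 2,000 cells/well co-treated with 5-fluorouridine and compound, 16 hr in 5% CO2 at 37 °C; ONE-Glo luminescence read after 30 min.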
Rab9 promoter act: activators of Rab9 promoter; 2.8% of 320,000 active; Potency, µM (doses to about 9.22 µM), hits mostly activators; Huh7 Rab9 promoter-luciferase reporter, luminescence, 24 h; also: nearly all actives have a fitted effect of over 60% in size
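Cell-based reporter: Huh7 stable for Rab9 promoter-driven luciferase, plated in reduced-serum medium with 10% FBS at 1500 cells/well, compound-treated 24 h at 37 °C, luminescence read after 10 min reagent.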
ELG1 genotoxic: genotoxicity induction in ELG1-luciferase HEK293T cells; 1.3% of 330,000 active; Potency, µM (titrated, usually from 46 µM), hits mostly activators; HEK293T ELG1-luciferase reporter, luminescence, 16 h; also: nearly all actives have a fitted effect of over 60% in size
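DMSO vehicle served as control against compound-treated ELG1-luciferase HEK293T cells; exposure lasted 16 hr at 37 °C and 5% CO2, followed by ONE-Glo luminescence detection after 30 min.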
NPC1 prom act: NPC1 promoter activation. Huh7 NPC1 promoter luciferase reporter, 24 h. Potency, µM (titrated, usually from 9.22 µM), actives largely listed as activators. 2.4% of 320,000 active; also: nearly all actives have a fitted effect of over 60% in size
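Compounds in DMSO were transferred onto Huh7 NPC1-luciferase reporter cells pre-incubated 2 h; after 24 h at 37 °C, Amplite reagent was dispensed and luminescence recorded 10 min later.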
Numbers stand for hits; . = inactive; ? = inconclusive; / = no result given; ! = not active in a repeat; [ ] = remark or other dose. Calls follow the shape of the dose curve; as a rule, active = well fitted curve in the direction sought with a large enough effect; inconclusive = small, poorly fitted or top-dose-only effect, or another doubt; inactive = no such curve, though single readings can be large; an effect the other way counts as inactive or inconclusive.

SMILES	FLuc modulator	SMN2 splice up	ELG1 repair inh	Rab9 promoter act	ELG1 genotoxic	NPC1 prom act
CSc1ccccc1N=Cc1nc(-c2ccccc2)oc1O	9.5µM	.	.	.	?	.
O=C1C[C@H]2OCC=C3CN4CC[C@@]5(C(=O)O)[C@H](N1)C2[C@H]3C[C@H]45 (some centres undefined)	/	.[9.22 µM]	/	/	/	/
Nc1nc(-c2ccc3c(c2)OCCO3)cs1	9.53µM	15.8µM	?	3.55µM	20.6µM	3.55µM
O=C(O)c1ccc(N/N=C/c2cc3ccccc3nc2Cl)cc1	0.76µM	/	?	2µM	?	1.4µM
O=c1[nH]c(-c2ccccc2)nc2sc(-c3ccccc3)cc12	?	?	?	?	?	.
CCN(c1ccc(OC)cc1)S(=O)(=O)c1ccc2[nH]c(=O)ccc2c1	5.36µM	/	/	/	/	/
Nc1ccc(Br)cc1-c1nc2ccccc2[nH]c1=O	.	.	.	.	.	.
COc1ccc(Nc2nc(N3CCCCC3)nc3ccccc23)c(OC)c1	.	.	23µM	.	.	.
S=C1SCN(Cc2cccnc2)CN1Cc1cccnc1	.	/	23.1µM	.	.	.
COCCn1c(=O)[nH]c2cc(C(=O)N3CCN(c4ccc(Cl)cc4)CC3)ccc2c1=O	.	.	18.3µM	.	.	.
CCOC(=O)N1CCN(C(=O)CCCOc2ccccc2)CC1	.[2.3 µM]	13µM	?	1.8µM	?	2.8µM
CS(=O)(=O)N1CCCc2cc(C(=O)Nc3cccc(C(F)(F)F)c3)ccc21	.	.	/	/	/	/
CCOc1cc(C2c3c(oc4ccccc4c3=O)C(=O)N2Cc2ccc3c(c2)OCO3)ccc1O (centres undefined)	.	.	/	/	/	/
CCOC(=O)c1sc2ccccc2c1S(=O)(=O)NCc1ccccc1OC	.	/	/	/	/	/
COc1ccccc1C(=O)Nc1nc(-c2ccc(S(=O)(=O)N3CCOCC3)cc2)cs1	.	.	5.2µM	.	.	.
COc1ccc(/C=N/NC(=O)CN2CCCC2)cc1	.	/	.	.	.	.
CCOC(=O)C1=C(C)N(c2ccc(OC)cc2)C(=O)/C1=C\c1ccc(O)c(OCC)c1	.	/	.	.	.	.
CC(C)(C)c1cc(C(F)(F)F)n2ncc(-c3ccccc3)c2n1	.	.	.	.	.	.
CC(C)Oc1ccc(C(=O)N2CCC(c3nc4ccccc4o3)CC2)cc1	.	/	/	/	/	/
Nc1n[nH]c(N)c1N=Nc1ccc(Cl)cc1Cl	13µM	/	?	.	?	.
COc1ccc(NC(=O)C2=C(C)Nc3nc(SCc4ccc(C)cc4C)nn3C2c2cccc(OC)c2OC)cc1 (centres undefined)	.	/	/	/	/	/
COc1ccc(CNC(=O)CC23CC4CC(CC(C4)C2)C3)cc1	.	/	.	.	.	.
COc1ccccc1C(=O)Nc1nc2ccccc2s1	0.11µM	/	?	?	?	2.2µM
Cc1ccc(OCC(=O)Nc2sc3c(c2C#N)CCC3)cc1	4.8µM	.	?	?	?	?
COc1ccccc1NC(=O)COC(=O)C12CC3CC(CC(Cl)(C3)C1)C2	15µM	.	.	.	.	.
SMILES	FLuc modulator	SMN2 splice up	ELG1 repair inh	Rab9 promoter act	ELG1 genotoxic	NPC1 prom act
Cc1ccc(C(=O)O/N=C(\N)c2nonc2N)cc1	0.48µM	.	?	.	?	.
O=C(Nc1cc(Sc2ccccn2)cc([N+](=O)[O-])c1)c1cccc(Cl)c1	.	/	6.51µM	.	.	.
c1csc(CNc2ccc3c(c2)OCCO3)c1	27µM	.	?	.	8.2µM	.
Cc1ccc(OCC(=O)N2CCN(C(=O)c3cccc(F)c3)CC2)cc1	.	.	.	.	.	.
Cc1ccc(CN2CCN(CC(=O)NCc3ccccc3Cl)C2=O)cc1	.	.	/	/	/	/
Cc1ccc(OCC(=O)NNC(=S)NC(=O)C2CC2)c(C)c1	13µM	/	?	.	.	.
Cc1cc(-c2nc3cccnc3s2)ccc1NS(=O)(=O)c1cccs1	13µM	/	?	1.6µM	?	?
O=C(N/N=C/c1cccnc1)c1ccc(CN2c3cccc4cccc(c34)S2(=O)=O)cc1	.	.	23µM	.	.	.
O=C1c2cccc(OCC(=O)N3N=C(c4cccs4)CC3c3ccc(F)cc3)c2CCN1Cc1cccnc1 (centres undefined)	.	.	18.4µM	.	.	.
CCCN(Cc1cc2cccc(C)c2[nH]c1=O)C(=O)c1cccc(Cl)c1	.	.	/	/	/	/
OC[C@H](O)[C@H](O)[C@@H](O)[C@@H](O)[C@@H]1SC(c2ccccc2)=NN1c1ccccc1	.	/	?	.	.	.
Cc1ccc(Nc2nc(C(=O)NCc3ccco3)cs2)cc1	23.9µM	.	.	.	.	.
Cc1nn(-c2ccccc2)c(N2CCCC2)c1/C=N/NC(=O)c1cc2ccccc2cc1O	.	/	?	.	.	.
CCCCCCOc1ccc(C(=O)O)cc1	?	/	?	.	.	.
COc1cc(N=C(N)N=C(N)N)c2ncccc2c1	/	.[9.22 µM]	/	/	/	/
N#C/C(=C\c1ccc(-c2ccccc2[N+](=O)[O-])o1)C(=O)Nc1nc(-c2cccs2)cs1	.	.	21µM	.	.	.
O=C(CSc1nnc(SCc2ccc(Cl)cc2)s1)N/N=C/c1c(Cl)cccc1Cl	.	.	.	.	.	.
COc1ccc(C(=O)NC(=S)Nc2ccc(N3CCOCC3)c(Cl)c2)cc1[N+](=O)[O-]	.	/	13µM	.	.	.
COC(=O)c1ccccc1NC(=S)N(Cc1ccc2c(c1)OCO2)Cc1cc2ccc(OC)cc2[nH]c1=O	.	.	7.31µM	.	.	.
COc1ccc(CCNC(=O)CCCn2nc(C)c3sc4ccccc4c3c2=O)cc1OC	13µM	/	/	/	/	/
COc1ccc(NC(=O)C2CCN(S(=O)(=O)c3ccc4c(c3)CCCC(=O)N4)CC2)c(OC)c1	.	/	/	/	/	/
CCCNc1nc(N)nc(-c2cc(Cl)ccc2OC)n1	.	.	.	.	.	.
COc1ccc(N/C=C/C(=O)c2ccc(OC)c(OC)c2)cc1	2.4µM	/	?	.	.	.
c1ccc(CN2CCN(c3ncccn3)CC2)cc1	.	/	.	.	.	.
COc1cc(-c2cc(C(=O)N3CCCCCC3)c3ccccc3n2)cc(OC)c1OC	.	/	.	.	.	.
CCn1c(=O)cc(OCC(=O)N(C)c2cc(Cl)ccc2C)c2ccccc21	.	.	/	/	/	/
CC(Cn1nnc2ccccc21)C(=O)O (centres undefined)	.	/	.	.	.	.
